# The list is not random: actives were taken first. Their share in the collection is about 2.8%.
# HTRA1 inhibitor: inhibitors of human serine peptidase HTRA1; AID 504803; recombinant HTRA1, FP-rhodamine activity-based probe, fluorescence polarization; inhibition, % at 5.96 µM; 340,000 tested, 0.5% active; Q92743; in the data active means inhibition above about 36%;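 further: 0% = enzyme with DMSO and 100% = wells lacking enzyme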
# Target sequence (Q92743 whole entry, looked up): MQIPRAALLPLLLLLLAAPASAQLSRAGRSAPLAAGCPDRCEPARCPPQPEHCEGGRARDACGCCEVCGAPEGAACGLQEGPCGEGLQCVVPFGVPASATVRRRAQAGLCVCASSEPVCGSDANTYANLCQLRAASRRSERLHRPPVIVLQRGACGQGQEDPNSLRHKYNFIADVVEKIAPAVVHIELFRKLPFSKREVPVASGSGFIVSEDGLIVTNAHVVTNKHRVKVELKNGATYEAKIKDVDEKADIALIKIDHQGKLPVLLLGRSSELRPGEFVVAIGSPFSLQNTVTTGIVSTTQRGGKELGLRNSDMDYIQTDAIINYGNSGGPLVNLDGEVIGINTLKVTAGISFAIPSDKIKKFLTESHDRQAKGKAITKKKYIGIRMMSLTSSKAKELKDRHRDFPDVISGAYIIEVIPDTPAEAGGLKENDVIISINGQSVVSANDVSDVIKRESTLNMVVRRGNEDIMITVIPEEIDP
# PAFAH2 inh: PAFAH2 (human) inhibition | Q99487 | recombinant PAFAH2, FP-rhodamine activity probe, fluorescence polarization | inhibition, % at 3.39 µM | 340,000 tested, 0.99% active | AID 492956;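 active means inhibition above the mean over all tested compounds plus 3 SD, cut at about 30% in these data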;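 further: inhibitors block probe labeling of enzyme so polarization drops; 0% = enzyme with DMSO and 100% = wells lacking PAFAH2 protein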
# DAGLB inhibitor: blocks human DAGLB lipase activity; 340,000 tested, 0.059% active; Q8NCG7; HEK293T DAGLB membrane lysate, EnzChek fluorogenic substrate; inhibition, % at 5.17 µM; in the data active means inhibition above about 34%;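 further: 0% = enzyme with vehicle and 100% = wells lacking enzyme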
# PAFAH1B2 inh: blocks human PAF acetylhydrolase 1b catalytic subunit 2. recombinant PAFAH1B2, FP-rhodamine activity probe, fluorescence polarization. P68402. inhibition, % at 3.39 µM. 340,000 tested, 1.2% active;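 active means inhibition above the mean of all tested compounds plus 3 SD, cut at about 24% in these data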;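 further: 0% = enzyme with DMSO and 100% = wells lacking PAFAH1B2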
# PAFAH1B3 FP inh: blocks human PAF acetylhydrolase 1B catalytic subunit 3 | Q15102 | recombinant PAFAH1B3, FP-rhodamine probe, fluorescence polarization | inhibition, % at 3.39 µM | 340,000 tested, 0.28% active | AID 492972;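 active means inhibition above the screen-wide average of all tested compounds plus 3 SD, cut at about 25% in these data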;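 further: 0% = enzyme with DMSO only and 100% = wells lacking PAFAH1B3 protein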
# pPAFAH inh: pPAFAH (human) enzyme inhibition; 330,000 tested, 1.5% active; recombinant pPAFAH, FP-rhodamine probe fluorescence polarization; inhibition, % at 3.39 µM;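 active means inhibition above the mean inhibition across the screen plus 3 SD, cut at about 25% in these data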;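 further: inhibitors block binding of the rhodamine activity-based probe so polarization drops; 0% = enzyme with DMSO and 100% = wells lacking pPAFAH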
# pPAFAH confirm: pPAFAH (human) inhibition, confirmed | AID 463230 | shares compounds with pPAFAH inh | inhibition, % at 3.39 µM | recombinant pPAFAH, FP-Rh probe fluorescence polarization | 2,300 tested, 72% active;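 active means mean inhibition of the triplicate above the hit cutoff set for the earlier primary screen, cut at about 25% in these data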;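 further: 0% = enzyme with DMSO and 100% = wells lacking pPAFAH enzyme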
# PAFAH2 FP conf: confirmation of human PAFAH2 inhibitors; 2,300 tested, 65% active; shares compounds with PAFAH2 inh; inhibition, % at 3.39 µM; AID 493030; recombinant PAFAH2, FP-rhodamine activity probe, fluorescence polarization;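 active means mean inhibition over three repeats above a set limit taken from the earlier primary screen, cut at about 30% in these data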;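 further: inhibitor blocks binding of rhodamine activity probe so polarization falls; 0% = enzyme with DMSO and 100% = wells lacking PAFAH2 protein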
# DAGLB inh conf: DAGLB (human) inhibition, confirmation screen | shares compounds with DAGLB inhibitor | AID 504445 | 190 tested, 73% active | inhibition, % at 5.17 µM | HEK293T DAGLB membrane lysate, EnzChek fluorogenic substrate;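 active means mean inhibition over triplicate wells above a set limit taken from the primary lipase screen, cut at about 34% in these data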;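 further: 0% = DAGLB with DMSO and 100% = wells lacking DAGLB enzyme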
# HTRA1 conf: HTRA1 (human) inhibition, confirmation; shares compounds with HTRA1 inhibitor; AID 540248; 1,600 tested, 66% active; inhibition, % at 5.96 µM; recombinant HTRA1, FP-rhodamine activity-based probe, fluorescence polarization;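 active means mean inhibition over three repeats above a set limit taken from the earlier primary screen, cut at about 37% in these data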;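 further: 0% = HTRA1 with DMSO and 100% = wells lacking HTRA1; inhibitors block probe binding so polarization drops and inhibition rises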
# * marks the source's active call; other numbers are inactive results; · = not tested or not shown.
SMILES,HTRA1 inhibitor,PAFAH2 inh,DAGLB inhibitor,PAFAH1B2 inh,PAFAH1B3 FP inh,pPAFAH inh,pPAFAH confirm,HTRA1 conf,others
N#Cc1ccccc1OCC(=O)OCC(=O)NC1CCCC1,11,2,-1,-3,9,5,·,·,
Oc1ccc(-c2csc(Nc3cccc4ccccc34)n2)cc1O,71*,16,8,2,7,72*,66*,71*,
COc1cc(/C=C2/C(=O)NN(c3ccc(Cl)c(Cl)c3)C2=O)cc([N+](=O)[O-])c1O,38*,36*,38*,31*,18,52*,33*,42*,DAGLB inh conf=50*
CCOc1ccccc1NC(=O)CSc1nc(=O)n(CCCN2CCOCC2)c2c1CCCC2,-7,5,0,-1,5,6,·,·,
O=C1CCCC(O)=C1N=Nc1c(Cl)cc(C(F)(F)F)cc1Cl,72*,64*,4,35*,37*,39*,11,1,
CCOc1cc2c3c(c1)C(C)=CC(C)(C)N3C(=O)C2=O,2,1,8,6,9,3,·,·,
N#C/C(=C/c1ccc(O)c(O)c1)c1nc2ccccc2[nH]1,65*,62*,18,45*,58*,63*,79*,94*,
CC1Cc2cc(S(=O)(=O)N3CCCC(C(=O)N4CCCCC4)C3)ccc2N1C(=O)C1CC1 (stereo not given),2,12,-3,4,8,7,·,·,
O=C(O)c1cc(O)c2c(c1)[C@H]([C@H]1c3cc(C(=O)O)cc(O)c3C(=O)c3c(O[C@@H]4O[C@H](CO)[C@@H](O)[C@H](O)[C@H]4O)cccc31)c1cccc(OC3O[C@H](CO)[C@@H](O)[C@H](O)[C@H]3O)c1C2=O (stereo not given in full),40*,90*,5,77*,80*,94*,99*,19,
CC(=O)c1c[nH]c(C(=O)NCc2ccccc2Cl)c1,3,0,1,-1,-8,3,·,·,
O=C(N/N=C/c1cc(Br)cc([N+](=O)[O-])c1O)c1ccc(NC(=O)c2ccc(F)cc2)cc1,51*,13,17,8,12,38*,55*,53*,
CCCCc1cc(=O)oc2cc(C)cc(OCC(=O)Nc3ccccn3)c12,-66,-4,0,8,1,0,·,·,
CN(Cc1ccccc1Br)C(=O)CN1C(=O)NC2(CCCCCC2)C1=O,-7,2,1,1,1,5,·,·,
Nc1c(S(=O)(=O)O)cc(NC(=O)c2ccccc2)c2c1C(=O)c1ccccc1C2=O,55*,54*,61*,34*,49*,84*,90*,72*,DAGLB inh conf=72*
COc1ccc(/C=C2\SC(c3ccc(C)cc3)=NC2=O)cc1OC,-14,27,-6,7,7,-1,·,·,
Cc1ccc([N+](=O)[O-])cc1-c1[nH]c(-c2ccc(O)c(O)c2)nc1-c1ccccc1,69*,-2,11,3,19,65*,83*,85*,
O=C(NCCCN1CCOCC1)c1ccc(Cl)cc1Cl,-6,-6,4,-2,6,2,·,·,
O=C(O)c1ccccc1NS(=O)(=O)c1ccc(NN=Cc2ccc(F)cc2)c([N+](=O)[O-])c1,-19,19,37*,14,14,58*,77*,·,DAGLB inh conf=33
CC(=O)Oc1ccc2nc(/C=C/c3ccc(C=O)cc3)oc(=O)c2c1,1,3,1,7,16,-3,·,·,
COc1ccc2c(c1)cc(C(=O)N/N=C/c1c(O)c(C(=O)O)cc3ccccc13)n2C,55*,39*,7,23,29*,59*,84*,39*,
O=C(O)CCNc1cc(N2CCN(C(=O)c3ccco3)CC2)c2noc3c2c1C(=O)c1ccccc1-3,46*,-16,14,-2,-8,74*,45*,7,
CCOc1ccc(N2CC(NC(=O)c3ccc4ccccc4c3)CC2=O)cc1 (stereo not given),1,-5,0,-2,-6,0,·,·,
COc1ccc(/C=N/N(c2ccccc2)c2ccccc2)cc1O,22,8,3,7,15,·,·,·,
O=C(NCc1n[nH]c(=S)n1-c1ccc(Br)cc1)c1ccc(S(=O)(=O)N2CCCC2)cc1,7,1,0,12,-1,-3,·,·,
O=c1[nH]nc(CNc2ccc(O)cc2)c2ccccc12,85*,15,5,8,17,59*,-6,9,
SMILES,HTRA1 inhibitor,PAFAH2 inh,DAGLB inhibitor,PAFAH1B2 inh,PAFAH1B3 FP inh,pPAFAH inh,pPAFAH confirm,HTRA1 conf,others
Cc1ccc(C(=O)CSc2ccccn2)cc1,-1,-4,0,0,-5,-4,·,·,
COc1cc(NS(=O)(=O)c2ccc(Nc3nc(-c4cccc([N+](=O)[O-])c4)cs3)cc2)nc(OC)n1,-66,43*,11,17,16,47*,69*,·,PAFAH2 FP conf=27
COc1cccc(-n2c(SCc3cc(=O)oc4cc(O)c(O)cc34)nc3ccccc3c2=O)c1,67*,64*,40*,2,16,94*,92*,76*,PAFAH2 FP conf=54*;DAGLB inh conf=20
Cc1ccc(C)c(N2CCN(C(=O)Cc3c(C(=O)O)[nH]c4ccc(Cl)cc34)CC2)c1,-15,1,8,4,3,8,·,·,
CCS(=O)(=O)c1nc(S(=O)(=O)c2ccc(C)cc2)c(N2CCC(O)CC2)s1,0,4,-1,-2,11,-3,·,·,
Cc1nc(C)c(C(=O)Nc2cccc(C)c2C)s1,-3,4,3,4,15,1,·,·,
N/C(=N\OC(=O)c1ccc2c(c1)OCO2)c1cccnc1,5,4,-4,4,4,7,·,·,
O=C(CC1Nc2cccc3cccc(c23)NC1=O)Nc1ccc(F)cc1 (stereo not given),61*,6,4,6,7,60*,7,6,
COc1cnc(-c2ccccn2)nc1Oc1ccc(Cl)c2ccccc12,53*,3,2,-1,7,60*,64*,54*,
CCOC(=O)C(C(=O)OCC)c1cc(Br)c2noc3c2c1C(=O)c1ccccc1-3,48*,28,-14,7,22,70*,11,25,

# Compound activity deposited in PubChem by The Scripps Research Institute Molecular Screening Center.
